# Compound activity deposited in PubChem BioAssay by several laboratories.
# Autofluor counter – counter-screen for toxin protease inhibitors: compound fluorescence; compound autofluorescence counterscreen, microsphere flow cytometry; active compounds read high; fluorescence intensity (concentration not given with the values); hit rate 3.1% among 360,000; AID 624483; in the data active = fluorescence intensity above about 16000; inconclusive = no clear call, values can overlap the other calls
# BoNT A protease – BoNT/A light chain protease inhibitors, primary screen, biochemical, flow cytometry, MLPCN library | inhibition, % at 10 µM | multiplex microsphere protease substrate cleavage | AID 588499, 2011 | hit rate 0.17% among 360,000 | Botulinum neurotoxin type A light chain protease (Clostridium botulinum A str. ATCC 3502); also: plate controls were buffer without enzyme for full effect and enzyme alone for no effect
# Anthrax LF prot – Bacillus anthracis LF protease inhibitors, primary screen, biochemical, multiplex microsphere, MLPCN library; AID 588501, 2011; multiplex microsphere protease cleavage assay; inhibition, % at 10 µM; Lethal factor (Bacillus anthracis), P15917; hit rate 0.12% among 360,000; also: plate controls were buffer without enzyme for full effect and enzyme alone for no effect
# BoNT-F LC inh – BoNT/F light chain protease inhibitors, primary screen, biochemical, flow cytometry, MLPCN library; Botulinum neurotoxin type F light chain protease (Clostridium botulinum); inhibition, % at 10 µM; hit rate 0.22% among 360,000; Multiplex microsphere protease cleavage assay; in the data active = inhibition above about 35%, passing the limit was not always enough; inconclusive = no clear call, values can overlap the other calls; also: plate controls were buffer without enzyme for full effect and enzyme alone for no effect
# DUSP3 inh – VHR1 phosphatase inhibitors, primary screen, biochemical, absorbance, uHTS; recombinant VHR phosphatase, pNPP absorbance; AID 1654, 2009; inhibition, % at 13.3 µM; hit rate 0.52% among 290,000; Dual specificity protein phosphatase 3 (Homo sapiens), P51452; in the data active = inhibition above about 50%
# Target sequence (P51452 whole entry, looked up): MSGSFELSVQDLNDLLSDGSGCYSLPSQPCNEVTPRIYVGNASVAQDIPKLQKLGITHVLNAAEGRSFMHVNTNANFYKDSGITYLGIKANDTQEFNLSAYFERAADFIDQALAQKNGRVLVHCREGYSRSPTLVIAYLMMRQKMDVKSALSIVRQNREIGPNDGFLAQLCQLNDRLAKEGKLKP
# MazF activator – activators of E. coli MazEF toxin-antitoxin RNase, primary screen, biochemical, fluorescence, uHTS | hit rate 0.32% among 350,000 | FAM/BHQ RNA-DNA oligo cleavage fluorescence, 5 h | AID 504720, 2011 | activation, % at 20 µM; in the data active = activation above about 50%
# Target sequence (P0AE70 whole entry, looked up): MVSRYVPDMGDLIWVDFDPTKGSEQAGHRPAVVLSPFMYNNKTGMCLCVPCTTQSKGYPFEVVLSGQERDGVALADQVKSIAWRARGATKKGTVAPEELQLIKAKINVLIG
# An asterisk follows results filed as active; ? = inconclusive; · = no result shown. Rows were chosen to be rich in hits. Some 4.1% of all compounds tested hit in one or more screens of this group. Rule as the data show it, unless noted: active = inhibition above about 30%; inconclusive = no clear call, values can overlap the other calls; inactive = below that.
SMILES,Autofluor counter,BoNT A protease,Anthrax LF prot,BoNT-F LC inh,DUSP3 inh,MazF activator
CCNC(=O)C1(C)CCCN(C(=O)CCc2cccs2)C1 (stereo not drawn),3683,1,-1,1,·,·
CCOC(=O)Cc1nnc(NC(=O)C2CCCCC2)s1,2212,0,-2,-5,14,3
O=C(C1=C(O)C(=O)N(CCc2ccccc2)C1c1ccncc1)c1cc2ccccc2o1 (stereo not drawn),3673,0,5,4,1,4
COc1ccccc1C(=O)NCC(=O)OCC(=O)N1CC(C)OC(C)C1 (stereo not drawn),5766,1,-4,11,·,9
COc1ccc(C(C(=O)NCC2CCCO2)N(C(=O)CNC(=O)c2ccco2)c2cc(C)cc(C)c2)cc1OC (stereo not drawn),3937,2,1,8,20,1
N#Cc1ccccc1CN1C(=O)NC2(CCCCCC2)C1=O,3873,4,-4,6,10,2
Cc1ccc(NC(=O)c2ccccc2N(C)S(C)(=O)=O)cc1C,23559*,1,-2,-3,-5,0
CC(C)CCN1C(=O)CCC1(C)C(=O)NC1CCCCCCC1 (stereo not drawn),23125*,0,-1,-1,27,6
Cc1cccc(C(=O)NNC(=O)c2ccc(NS(=O)(=O)c3cccs3)cc2)c1C,3771,0,-3,-2,·,1
COc1ccc(C(=O)/C(C#N)=N/Nc2ccccc2[N+](=O)[O-])cc1,2354,-1,0,0,-7,-3
CCc1ccc(NCc2nc(-c3ccccc3)no2)cc1,10365,0,-1,3,-17,-1
CC(C)(C)S(=O)N1Cc2cc(=O)n(Cc3ccccc3)c(CCO)c2[C@@H]1CCO (stereo partly drawn),4217,0,-4,-3,·,-15
CCOC(=O)N1CCN(S(=O)(=O)c2ccc(F)c(C(=O)Nc3cccc(Cl)c3C)c2)CC1,2639,-1,-4,-11,23,-3
Oc1c(C=C2N=c3ccccc3=N2)sc(=S)n1C1CCCC1,2041,70*,39*,26,-2,2
Cc1c(C=NNC(=O)c2ccc(Br)cc2)c2ccccn2c1C(=O)c1ccncc1,·,·,·,·,·,59*
CC(C)c1ccc(Nc2nc(N3CCOCC3)nc(N3CCOCC3)n2)cc1,3761,0,4,6,·,6
N#Cc1ccc2sn(-c3ccccc3)c(=O)c2c1,4005,33*,-2,2,·,-16
COc1ccc(Nc2cc(C)nc(N)n2)cc1,4666,2,2,?,15,9
O=C1C(=NO)C(c2ccccc2)Oc2ccccc21 (stereo not drawn),4388,0,0,-4,·,9
COc1ccc(C(=O)NCc2ccccc2CN2CCCC2)cc1S(=O)(=O)Nc1ccc(C)cc1,?,-20,?,?,·,1
O=C(CCl)NN=C(c1ccccc1)c1ccccc1,4778,0,-7,-2,13,59*
CCOc1ccccc1NC(=O)CC1NCCNC1=O (stereo not drawn),18163*,4,-14,7,22,0
CN(C(=O)CSc1nnc(-c2cccnc2)n1-c1ccccc1F)C1CCS(=O)(=O)C1 (stereo not drawn),4311,0,-3,-7,24,6
Cc1ccc(NCC(=O)Nc2cccc(S(=O)(=O)N(C)C)c2)cc1S(=O)(=O)N1CCCCCC1,7071,-3,0,-10,·,-2
Nc1nc(-c2cccnc2)nn1C(=O)COc1ccccc1,24503*,-2,-2,-6,28,7
SMILES,Autofluor counter,BoNT A protease,Anthrax LF prot,BoNT-F LC inh,DUSP3 inh,MazF activator
COc1cc(OC)c(C2Nc3cccc4cccc(c34)N2)c(OC)c1,3885,0,-4,-38,53*,17
CCOC(=O)c1cccc(NS(=O)(=O)c2c(C)[nH]c(=O)[nH]c2=O)c1,19045*,1,-10,1,7,-2
Cc1ccc(S(=O)(=O)N2C[C@H]3[C@H]4C(=O)N(c5ccccc5)C(=O)[C@H]4C[C@H](OC(=O)Nc4cccs4)[C@@]3(O)C2)cc1,3196,0,4,-6,·,4
CCOc1ccc(N=Cc2c(O)n(C(C)(C)C)c(=O)[nH]c2=O)cc1,23346*,0,-2,-3,30,5
C=CCc1cccc(CNc2nc3ccccc3n2C(C)C)c1O,23489*,?,-4,-3,36,3
CCOC(=O)c1c(C)[nH]c(C)c1C(=O)CSc1nc2ccccc2[nH]1,10264,0,-3,6,22,7
CCOc1ccc(C(C)(N)C(=O)O)cc1 (stereo not drawn),22131*,?,1,0,0,-3
CN(C)/C=N/c1ncc(C(=O)c2ccc(Cl)cc2)s1,22056*,1,2,1,6,1
COc1ccc(OCc2nnc(SCC(N)=O)n2-c2ccccc2OC)cc1,19312*,1,-3,-4,28,-3
COc1c(C)cc(S(=O)(=O)N2CCCC2)c(C)c1C,17139*,-2,-2,-5,13,4
C=CCn1c(SCC(=O)Nc2ccccc2)nc2scc(-c3cccs3)c2c1=O,3568,0,-1,-11,10,-7
CCCn1nnc(NCc2ccc(OCc3cccs3)c(OC)c2)n1,17112*,-1,-2,-2,27,7
COCCNC(=S)N(C)[C@H]1C[C@H]2c3cc(N4CCN(C)CC4)ccc3CCN2C(=O)[C@H]1[C@H](C)O,3816,0,3,2,·,5
COc1nn(CC(=O)N2N=C(C)CC2(O)C(F)F)cc1[N+](=O)[O-] (stereo not drawn),3336,0,0,-5,18,1
Cc1cc(C)c2c(CN3CCN(CCO)CC3)cc(=O)oc2c1,23234*,0,0,-1,17,1
CCC(=O)Nc1nnc(S(=O)(=O)N(CC)c2ccc(Cl)cc2)s1,4343,-2,3,0,27,13
O=C(NC1=NCCS1)c1cc2ccccc2o1,20997*,-1,-6,-5,26,-1
O=C(Nc1ccc2ccccc2c1)c1nn(C23CC4CC(CC(C4)C2)C3)cc1Br,23799*,-2,-3,-6,2,-6
Cc1ccc(NC(=O)C2CCN(S(C)(=O)=O)CC2)c(C)c1,3903,?,4,?,18,5
COC(=O)c1cc(NC(=O)C2COc3ccccc3O2)ccc1Cl (stereo not drawn),21646*,2,-1,2,5,5
